Compound activity deposited in PubChem BioAssay by National Center for Advancing Translational Sciences (NCATS).
Rows were chosen to be rich in hits. Some 2.4% of all compounds tested hit in one or more screens of this group.
D2 ag-1 = activates the human D2 dopamine receptor. P14416. activation, % (no concentration beside the values). DiscoveRx PathHunter D2 beta-arrestin, luminescence, 90 min; 100% = 57 uM dopamine signal. 360,000 compounds, 0.084% hits. AID 624465; in the data active = activation above about 40%; inconclusive = between about 15% and that limit
Target sequence (P14416 whole entry, looked up): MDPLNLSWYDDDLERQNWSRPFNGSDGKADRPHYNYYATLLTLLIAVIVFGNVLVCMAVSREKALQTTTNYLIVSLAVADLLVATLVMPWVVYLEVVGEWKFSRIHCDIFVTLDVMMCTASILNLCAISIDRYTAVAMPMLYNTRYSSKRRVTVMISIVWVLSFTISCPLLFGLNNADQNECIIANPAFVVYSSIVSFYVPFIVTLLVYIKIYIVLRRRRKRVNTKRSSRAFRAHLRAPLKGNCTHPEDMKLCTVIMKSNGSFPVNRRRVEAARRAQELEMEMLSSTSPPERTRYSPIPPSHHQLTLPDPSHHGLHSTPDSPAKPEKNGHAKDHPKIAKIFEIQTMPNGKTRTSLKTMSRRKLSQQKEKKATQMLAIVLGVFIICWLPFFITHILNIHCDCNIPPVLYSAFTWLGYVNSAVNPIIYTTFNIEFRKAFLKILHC
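Agonist mode: compounds alone added to overnight-plated D2 PathHunter cells for 90 min at 37 C, with 57 uM final dopamine (EC100) defining full response. Beta-arrestin recruitment detected by chemiluminescent reagent, read after 1 h at ambient temperature.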
D2 PAM-1 = positive allosteric modulators of human D2 dopamine receptor; P14416; DiscoveRx D2 beta-arrestin cells, luminescence, 90 min; 100% = 57 uM dopamine signal; 360,000 compounds, 0.23% hits; AID 624464; potentiation, % (no concentration beside the values); in the data active = potentiation above about 50%; inconclusive = mostly about 30% to 49%
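D2 cells co-treated with compound plus 50 nM dopamine (EC20) for 90 min at 37 deg C to detect potentiation. Beta-arrestin recruitment was read as enzyme-fragment luminescence after 1 h at ambient temperature. Full response was set by 57 uM dopamine.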
D2 PAM-2 = positively modulates the human D2 dopamine receptor allosterically; P14416; HEK293 T-REx D2, calcium flux, EC20 dopamine potentiation; potentiation, % at 10 µM; 340,000 compounds, 0.34% hits; AID 485347;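 active = potentiation over 3 SD above the plate norm, cut at about 30% in these data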; note: 0% is about no effect
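Primary screen. Calcium kinetics in induced HEK293 T-REx D2 cells: compound pre-addition 180 s, EC20 dopamine, 180 s more.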
D2 antagonist = D2 dopamine receptor (human) antagonism | 340,000 compounds, 2% hits | AID 485344 | P14416 | HEK293 TREx D2 cells, calcium flux, dopamine EC80 | inhibition, % at 10 µM; in the data active = inhibition above about 30%; inactive = below that, where a call was filed; note: 0% is about no effect
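Compounds are added to dye-loaded, induced HEK293 T-REx cells coupled to calcium release via D2; after a 3 min kinetic read an EC80 dopamine stimulus is given and fluorescence is recorded for 3 more min.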
D2 ag-2 = D2 dopamine receptor (human) agonism | P14416 | activation, % at 2 µM | HEK293 T-REx D2 cells, calcium flux agonist mode | 340,000 compounds, 0.53% hits | AID 485358;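 active = activation over 3 SD above normal in the single-dose calcium agonist read, cut at about 30% in these data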; note: 0% is about no effect
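HEK293 Trex D2 cells, tetracycline-induced, o/n 30 C 5% CO2; no-wash Ca dye, RT 30–90 min; 10-cycle baseline, 23 nl cpd added, kinetic Ca read 180 s; agonist hits = positive Ca response.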
* = called active by the depositor; ? = inconclusive; / = not tested or not shown.

SMILES	D2 ag-1	D2 PAM-1	D2 PAM-2	D2 antagonist	D2 ag-2
Cc1ccc(CNC(=O)Cc2c(C)c3c(cc(C)c4c(C)coc43)oc2=O)cc1	/	/	16.1	/	0.9
O=C(O)/C=C/c1ccc([N+](=O)[O-])o1	13.7	1.8	1.6	18.0	1.2
COc1ccccc1OCCNC(=O)C1CCN(C(C)=O)CC1	-0.2	-5.8	30.6*	5.2	2.1
COc1ccc(-n2c(=S)[nH]c3sc(-c4ccccc4)cc3c2=O)c(OC)c1	-4.2	-8.0	-4.0	23.3	-0.2
CC(C)Cn1c(CCNC(=O)c2ccco2)nc2ccccc21	-3.5	-21.0	2.1	-1.0	-0.8
COc1ccc(NC(=O)c2ccc3c(c2)C(=O)N(CC2CCCO2)C3=O)c(OC)c1 (stereo unspecified)	4.6	0.5	37.4*	20.8	2.2
O=C(c1ccc(-c2ccccc2)cc1)C1CCCN(Cc2ccncc2)C1 (stereo unspecified)	5.0	-15.7	-37.5	74.6*	0.0
Cc1[nH]c2ccc(C(=O)NCCCN3CCN(C)CC3)cc2c1C	-2.1	-18.9	-4.8	1.2	-0.5
Cc1ccc(S(=O)(=O)CCC(=O)O)cc1C	2.1	-4.8	-1.8	35.5*	0.4
O=C(COC(=O)c1ccc(Sc2ccccc2)c([N+](=O)[O-])c1)NC1CCS(=O)(=O)C1 (stereo unspecified)	-0.7	-11.6	7.9	32.2*	0.6
CC(C)Cc1ccc(S(=O)(=O)N2CCC(c3ccncc3)CC2)cc1	/	/	-12.1	/	0.0
CCN1CCSc2ccc(C(=O)NCc3ccc(OC(C)C)cc3)cc21	-3.8	-12.0	-14.1	59.7*	1.8
CCc1ccc2nc(N(Cc3cccnc3)C(=O)Cc3ccccc3)sc2c1	/	/	2.1	/	0.1
COc1ccc(Cl)cc1NC(=O)CN(C)C(=O)Cc1ccc2c(c1)CCC2	-5.9	-36.4	-10.3	-30.9	-0.8
CCc1cccc(CC)c1NC(=O)/C(C#N)=C/c1ccccc1C(F)(F)F	10.3	96.1*	-20.1	-1.9	-0.6
CC1(C)C(=O)NCCN1C(=O)CCC(=O)O	0.1	-19.7	32.8*	-17.0	0.3
Cc1nnc(Sc2nc3ccccc3o2)c2ccccc12	-3.1	-19.1	32.2*	-10.4	-0.4
COc1ccc(O)c(CN2CCCC(N3CCN(c4ccccc4OC)CC3)C2)c1 (stereo unspecified)	5.6	-24.4	-11.4	0.8	0.2
CCCCCn1cc2c(c1-c1ccc(Cl)cc1)c(=O)n(C)c(=O)n2C	/	/	11.5	/	-1.1
COc1ccc(NC(=O)C(c2ccc(C)cc2)N(C)C(=O)CNC(C)=O)cc1 (stereo unspecified)	0.6	-3.9	-4.6	5.5	-0.9
Cc1cc(N/N=C/c2ccc(O)cc2O)nc(-c2ccccc2O)n1	41.5*	?	1.8	-8.9	-0.4
O=C(NCc1ccccc1C(F)(F)F)C1CC(c2cccc(F)c2)=NO1 (stereo unspecified)	-2.9	-10.4	11.6	41.8*	1.0
CCOC(=O)c1c(C)[nH]c(C)c1S(=O)(=O)N1CCCC(C(=O)N2CCN(c3ccccc3F)CC2)C1 (stereo unspecified)	/	/	-9.3	/	0.9
CCC(=O)c1ccc(OCC(=O)NCCC2=CCCCC2)c(OC)c1	-0.5	-3.9	-0.9	-3.5	-0.7
CCOC(=O)c1c(C)n(-c2ccc(C)cc2)c2c(C(C(C)=O)C(=O)O)c(Br)c(O)c(O)c12 (stereo unspecified)	?	70.0*	2.0	13.3	1.1
SMILES	D2 ag-1	D2 PAM-1	D2 PAM-2	D2 antagonist	D2 ag-2
CCCCNCCOCCOc1ccccc1-c1ccccc1	2.4	-27.0	-20.6	76.4*	-0.1
COc1ccc(CN(C)C(=O)/C=C/[C@H]2O[C@@H](n3cnc4c(N)ncnc43)[C@H](O)[C@@H]2O)cc1OC	-4.3	-2.2	/	/	/
O=C(NCc1ccccc1F)c1ccc2ccccc2n1	-1.5	-5.9	33.6*	-11.2	12.5
COc1ccc(NC(=O)C(c2ccc(OC)cc2)N(C)C(=O)CNC(C)=O)cc1 (stereo unspecified)	-1.2	-9.1	-3.6	38.2*	-0.3
COc1ccc(CCNC(=O)c2ccc3nc(-c4ccco4)c(-c4ccco4)nc3c2)cc1OC	9.5	60.7*	10.1	-5.7	6.0
CN(CCCCN1CCOCC1)Cc1nc(-c2ccc3c(c2)OCO3)no1	-1.3	-11.8	-2.5	1.6	-0.3
Cc1ccc(-n2c(CNc3ccc(F)cc3)nnc2SCC(=O)N2CCCC2)cc1	-2.8	-19.5	7.4	30.1*	0.7
Cc1ccc(CNC(=O)C(=O)NCC(c2ccc3c(c2)OCO3)N2CCOCC2)cc1 (stereo unspecified)	/	/	-6.2	/	-1.8
